According to ChEMBL document CHEMBL1157539, “Thousands of chemical starting points for antimalarial lead identification” (Nature, 2010):

test system: HepG2; test: GSK_TCMDC: Percent inhibition of human HepG2 cell line. Test compounds present at 10uM.; assay type: functional

Row | Compound | Inhibition [%]
1 | COc1cc2c(cc1OC)CN(CCc1ccc(NC(=O)c3cc4cc(Cl)ccc4[nH]3)cc1)CC2 | 3
2 | CCC(=O)c1ccc(-c2ccc(=O)n(CC(=O)N(CCN(CC)CC)Cc3ccc(-c4ccc(C(F)(F)F)cc4)cc3)n2)cc1 | 91
3 | Cc1cccc2c(C(=O)NC3CCN(Cc4ccccc4)CC3)cc(-c3cccnc3)nc12 | 12
4 | COC(=O)c1ccc(-c2ccc(C(=O)NCC3CCN(c4nc(N)c5cc(OC)c(OC)cc5n4)CC3)cc2)cc1 | 53
5 | N=C(N)NC(=O)Nc1cc(Cl)c(Br)c(Cl)c1 | 6
6 | O=C(O)C(F)(F)F.c1cc(CNCCc2ccncc2)cc(-c2csc(-c3nc4ccccc4[nH]3)c2)c1 | 16
7 | O=C(Nc1cccc(-c2cccc(-c3nc4cc(C(F)(F)F)ccc4[nH]3)c2)c1)c1csnn1 | 45
8 | CCc1ccc(C2CCN(CCCCNC(=O)c3ccc(-c4ccc(Cl)cc4)cc3)CC2)c(O)c1 | 48
9 | Fc1ccccc1C=NN=c1cc[nH]c2ccc(C(F)(F)F)cc12 | 5
10 | CC(=O)C1=NN(c2ccc(C)cc2)C(c2cccs2)N1c1ccccc1 (configuration not stated) | 0
11 | CC(C)Oc1ccc2c(c1)OC(c1ccccc1)(C(F)(F)F)NC2=O (configuration not stated) | 0
12 | O=C(/C=C/c1ccc(Cl)c(Cl)c1)NCCCCCN1CCC(NC(=S)Nc2ccc(F)cc2F)CC1 | 20
13 | COc1ccc(NC(=O)NC2CCN(CCCOc3ccnc4cc(Cl)ccc34)C2)cc1OC (configuration not stated) | 6
14 | CCOC(=O)c1cc(C(=O)NCCCCN2CCC(c3cn(C)c4ccccc34)CC2)ccc1-c1ccc(C(F)(F)F)cc1 | 25
15 | CN(C)c1cccc2c(S(=O)(=O)Nc3cccc(CCN4CCC(N5CCCCC5)CC4)c3)cccc12 | 41
16 | CC[C@H](C)CNC(=O)c1cncc(-c2ccc(CNCC3CNCCCO3)cc2)c1.O=C(O)C(F)(F)F (some centres not stated) | 0
17 | CCOc1cc(C(=O)Nc2ccc(-c3nc4ccccc4[nH]3)cc2)cc(OCC)c1OCC | 42
18 | Cc1cc(Nc2ccc(Cl)c(Cl)c2)n2nc(C)nc2n1 | 6
19 | CC(C)N1CCC(NC(=O)N2CCCN(c3ncnc4cc(-c5ccccc5)sc34)CC2)CC1.O=C(O)C(F)(F)F | 31

Row | Compound | Inhibition [%]
20 | O=C(NC1CC1)c1cnc(N2CCC(OCc3ccccc3)CC2)c(Cl)c1.O=C(O)C(F)(F)F | 0
21 | O=C(/C=C/c1cccc(Cl)c1)NCCCCCN1CCC(c2c[nH]c3ccccc23)CC1 | 46
22 | COc1ccc(-c2cnc3ccc(N4CCCC4)nn23)cc1OC.O=CO | 40
23 | C[C@@H](COc1ccccc1)NCC(O)c1ccc([N+](=O)[O-])c(OCc2ccccc2)c1 (some centres not stated) | 5
24 | CCCCCCNC(=O)C1Cc2c([nH]c3ccc(Br)cc23)C2(CCN(CCc3ccccc3)CC2)N1 (configuration not stated) | 36
25 | COc1cc(CNCCCCCCNCc2cc(OC)c(OC)c3ccccc23)c2ccccc2c1OC.CS(=O)(=O)O | 100
26 | COc1ccc2c(=NN=Cc3cccc(Cl)c3)cc(C)[nH]c2c1 | 3
27 | Cc1cc2c(cc1C(F)(F)F)N(C(=O)Nc1ccc(C(=O)NC3CCN(Cc4ccccc4)C3)cc1)CC2 (configuration not stated) | 19
28 | CC1(C)N=C(N)N=C(N)N1OCc1cc(Cl)c(CON2C(N)=NC(N)=NC2(C)C)cc1Cl | 21
29 | COc1ccc2[nH]ccc(=NN=Cc3cccc(Cl)c3)c2c1 | 1
30 | CCCn1c(Sc2ccc(C#N)c([N+](=O)[O-])c2)nnc1-c1ccc(N(C)C)cc1 | 18
31 | COc1ccc2nc(C)cc(N/N=C/c3ccccc3[N+](=O)[O-])c2c1 | 2
32 | Cc1noc(-c2ccc3c(c2)CCN(CCC2CCC(NC(=O)c4cc5ccccc5[nH]4)CC2)CC3)n1.Cl (configuration not stated) | 21
33 | CC(C)[C@H](NC(=O)c1ccc(O)c(-c2ccc(Cl)c(Cl)c2)c1)C(=O)NCCN(C)C | 0
34 | CC(C)CCN1CCCN(Cc2ccc(C(=O)Nc3ccc(C(C)(C)C)cc3)cc2)CC1.O=C(O)C(F)(F)F | 49
35 | Cl.Cl.N=C(N)c1ccc(-c2cc(-c3cccc(C(=N)N)c3)on2)cc1 | 7
36 | Fc1ccc2[nH]c(-c3ccc(-c4ccc(CN5CCN(CCN6CCOCC6)CC5)cc4)cc3)nc2c1.O=C(O)C(F)(F)F | 38
37 | COc1c(OC)c(OC)c2ccccc2c1CNCCCCCCNCc1c(OC)c(OC)c(OC)c2ccccc12.Cl | 99
